Inconclusive results are not listed. Where a call stands in place of a potency, no number is given. Calls of active or inactive are those of the source. The call rests on the fitted dose curve; in most records, active means well fitted cell-killing curve with a large enough effect; inconclusive means small, poorly fitted or top-dose-only effect, or effect the other way; inactive means no such curve, though single readings can be large or run the other way. Numbered stars: 1 amine (or outer) side, 2 acyl side, 3 side chain; on linkers, the order of the positions; unused ones are H or OH. Bridge positions count the residues as written; N and C are the ends. Square brackets hold non-standard residues; d marks the D form. Peptide text beside a SMILES is read from it. ξ: configuration not given here. Phe(3R-OH) = O=C([C@@H](N[*:1])[C@H](O[*:3])c1ccccc1)[*:2]; NMeTrp(4-OMe) = CN[C@@H](Cc1c[nH]c2cccc(OC)c12)C(=O)O; X4 = O=C(C1CC2(c3ccc(O)cc3)c3ccccc3NC2N1[*:1])[*:2]; ξThr(3R)(O-yl) = C[C@@H](O[*:3])C(N[*:1])C(=O)[*:2]; NMeThr(3ξ) = CN[C@H](C(=O)O)C(C)O; ξW = NC(Cc1c[nH]c2ccccc12)C(=O)O; NMeL = CN[C@@H](CC(C)C)C(=O)O; NMeV = CN[C@H](C(=O)O)C(C)C; ξIle = CC[C@H](C)C(N)C(=O)O; ξY = NC(Cc1ccc(O)cc1)C(=O)O; ξV = CC(C)C(N)C(=O)O
Potency means the concentration at half of the fitted maximal effect.

This assay can be described thus: qHTS for Antimalaria activity screened against the NCATS CANVASS Library (AID 1347380). Further: nearly all actives have a fitted effect of over 40% in size.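 On activity change, negative = inhibition: Plasmodium falciparum strain Dd2 asexual parasites grown in red blood cells.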 Particulars: P. falciparum Dd2 growth, SYBR Green fluorescence, 72 h; series mostly up to 28.7 µM. An excerpt: Natural products and their derivatives continue to be wellsprings of nascent therapeutic potential. However, many laboratories have limited resources for biological evaluation, leaving their previously isolated or synthesized compounds largely or completely untested. To address this issue, the Canvass library of natural products was assembled (https://tripod.nih.gov/canvass), in collaboration with academic and industry researchers, for quantitative high-throughput screening (qHTS) across a diverse set of cell-based and biochemical assays. The pure (>85% purity by liquid chromatography/mass spectrometry [LC/MS]) Canvass library of 346 natural products were submitted by 45 academic laboratories and companies around the world. We collected pure natural products to circumvent deconvolution and structure elucidation due to time and resource limitations. The library was formatted into 1536-well plates and evaluated in 50 qHTS (in an 11-pnt concentration series) bioassays with broad scope of disease-relevant mechanisms. The resulting data set from 50 different assays was then systematically analyzed to identify overall trends and specific natural products with interesting biological activities. Reported herein are the results of each individual qHTS and their corresponding assay protocol. The proliferation assay assesses the ability of compounds to inhibit the proliferation and/or have cytotoxic effects (72 hr) against the asexual erythrocytic growth of Plasmodium falciparum Dd2, as determined by a SYBRGreen fluorescence assay. National Center for Advancing Translational Sciences (NCATS), Rockville, MD National Institute of Health (NIH), Bethesda, Maryland
Malaria-screen protocol: Assay adopted from Plouffe et al. 2008 PNAS 105: 9059; PMID: 18579783. 1. In a biosafety cabinet, 3 uL of complete Malaria Growth Media (1x RPMI 1640 with L-glutamine + 5.5 g/L Albumax II + 367 uM Hypoxanthine + 25 mM HEPES + 0.25% Sodium Bicarbonate + 35 uM Gentamicin sulfate) was dispensed into a 1536-well black clear Cyclo-Olefin Polymer plate (Aurora Microplates) using a Multidrop Combi (Thermo Fisher Scientific Inc.). 2. 23 nL of compounds (in DMSO solution) were pin transferred into the assay plates using the Kalypsis pin-tool equipped with a 1536 well pin heads. Dihydroartemisinin (working concentration 29 uM) was used as a control and pin transferred (23 nL) at a titration series, final concentration 56 pM - 1.84 uM. 3. In a biosafety cabinet, five microliter of Malaria-infected RBCs: hematocrit 4% (final concentration of 2.5%), 0.3% parasitemia was added to the assay plates using the Multidrop Combi (Thermo Fisher Scientific Inc.). 4. The assay plates were incubated for 72 hours at 37C, 5% O2, 5% CO2, 90%N2, 95% humidity. 5. In the biosafety cabinet, 2 uL of Lysis buffer (20 mM Tris-HCl + 10 mM EDTA + 0.16% saponin + 1.6% Triton-X + 10x SYBR Green) was added to the assay plates using the Multidrop Combi followed by a 25 sec shake immediately after dispensing. 6. The assay plates we incubated further for 18 hours at 37C, 5%O2, 5% CO2, 90%N2, 95% humidity. 7. The fluorescence signal was read using the EnVision (PerkinElmer) plate reader (bottom read) using a 485/14 nm excitation and 535/25 nm emission filters.
(qHTS replaces the single test concentration by a dilution series.)
`CC(C)(Br)[C@@H](Cl)C[C@H](Br)[C@](C)(Cl)/C=C/Br`: the Potency entry was “inactive”.

For `CC[C@H](C)C(NC(=O)[C@@H](NC)C(C)C)C(=O)NC1C(=O)N(C)[C@@H](C(C)O)C(=O)N[C@@H](C(C)C)C(=O)N(C)[C@@H](CC(C)C)C(=O)NC(C(C)C)C(=O)N(C)[C@@H](C(C)C)C(=O)N(C)[C@@H](Cc2c[nH]c3cccc(OC)c23)C(=O)N[C@@H](C(C)C)C(=O)N[C@@H]([C@H](O)c2ccccc2)C(=O)N[C@@H](C(C)C)C(=O)O[C@@H]1C` (stereo partly drawn) (H-[NMeV][ξIle][ξThr(3R)(O-yl)][NMeThr(3ξ)]V[NMeL][ξV][NMeV][NMeTrp(4-OMe)]V[Phe(3R-OH)]V; ester 3-C), the Potency is 3750 nM (active).

As to `Cc1cc(O)cc2oc(C[C@H](C)O)cc(=O)c12`, the Potency entry was “inactive”.

For the compound `C=CC(=C)CC[C@]1(C)[C@H]2C[C@H](OC(=O)C(C)CC)C=C3[C@H](OC(C)=O)O[C@H](OC(C)=O)[C@@]32[C@H](OC)C[C@@H]1C` (stereo not given in full), the Potency was 545 nM (active).

For `O=C(O)CC1OCc2c(O)cccc21` (stereo not given), the Potency result is “inactive”.

As to `C[C@@]12C[C@@H](C[C@H]3C(=O)O[C@@H](c4ccoc4)[C@H](OC(=O)c4ccccc4)[C@@H]31)OC2=O`, the Potency result is “inactive”.

With `CCCCCCCCC[C@@H]1C[C@@H]2CC[C@H]3[C@@H](C(=O)OCCCCN=C(N)N)[C@@H](C)N=C(N1)N23`, the Potency is 1640 nM (active).

With `CS/C=C/C(N)=O`, the Potency entry is “inactive”.

Turning to `O=c1cc(-c2ccc(O)c(O[C@@H]3O[C@H](CO)[C@@H](O)[C@H](O)[C@H]3O)c2)oc2cc(O[C@@H]3O[C@H](CO)[C@@H](O)[C@H](O)[C@H]3O)cc(O)c12`, the Potency was 4.7 nM (active).

Regarding `C[C@@H]1C(=O)[C@]23CC[C@H]1C[C@]21O[C@H]2C(C)(C)C=CC(=O)[C@]23COC1=O`, the Potency entry was “inactive”.

Regarding `C=C1C(=O)O[C@H]2[C@H]1CC/C(CO)=C\CC[C@@]1(C)O[C@@H]21`, the Potency was 8.4 nM (active).

As for `Oc1ccc([C@H]2Oc3ccc(/C=C/c4cc(O)cc(O)c4)cc3C2c2cc(O)cc(O)c2)cc1` (stereo not given in full), the Potency was 3 nM (active).

Consider `COc1cc(/C=C/C(=O)O)ccc1O`, for which the Potency is 3.3 nM (active).

In the case of `C[C@@H]1O[C@@H](Oc2c(-c3ccc(O)cc3)oc3cc(O)cc(O)c3c2=O)[C@H](O)[C@H](O)[C@H]1O`, the Potency entry was “inactive”.

For `C/C(=C\[C@H](C)C(=O)CCCC1CC(=O)NC(=O)C1)C(O)[C@@H](C)[C@H](O)C/C=C/CC/C=C/C(=O)O` (stereo not given in full), the Potency entry is “inactive”.

For the compound `C[C@@]12CCC[C@@](C)(C(=O)O)[C@H]1C[C@@H](O)[C@]13C[C@H]4C[C@H](O[C@@]4(C)C1)[C@@H]23`, the Potency result is “inactive”.

In the case of `CC1(C)CCC[C@]2(C)[C@@H]1CC[C@@]13C[C@@H](CC[C@H]12)C(C)(O)C3` (stereo not given in full), the Potency entry was “inactive”.

Take `O=C1CC(c2cc(O)cc(O)c2)Oc2cc(O)ccc21` (stereo not given): the Potency entry is “inactive”.

Take `C=C1[C@H]2CC[C@@]3(C=CC(=O)[C@@](C)(CCC(=O)Nc4c(O)ccc(C(=O)O)c4O)C3C2)[C@H]1O` (stereo not given in full): the Potency result was “inactive”.

In the case of `C=C1C[C@@]23C=CC(=O)[C@@](C)(CCC(=O)Nc4c(OC5O[C@H](CO)[C@@H](O)[C@H](O)[C@H]5O)ccc(C(=O)O)c4O)C2C[C@@H]1CC3` (stereo not given in full), the Potency result is “inactive”.

Consider `CNc1ccc(Cl)cc1C(=O)OC[C@]1(C)[C@H]2CC[C@]3(C)[C@@H](C[C@@H](OC)[C@H](C)[C@H]3C3=C(O)C(=O)OC3O)[C@]2(C)CC[C@H]1O` (stereo not given in full), for which the Potency entry is “inactive”.

For the compound `O=Cc1ccc2n1C[C@@]1(OC2)O[C@H](CO)[C@@H](O)[C@@H]1O`, the Potency result is “inactive”.

In the case of `OCc1ccc2ocnc2c1`, the Potency entry was “inactive”.

For `CC(=O)O[C@@H]1C=C2C(=O)OC[C@]2(O)[C@@]2(C)CCCC(C)(C)[C@H]12`, the Potency is 18.8 nM (active).

As for `C/C1=C\CC(=O)/C=C/C=C\c2csc(n2)[C@@H](C)NC(=O)C[C@@](S)([C@@H](C)C(=O)O)CC1`, the Potency entry is “inactive”.

Take `Oc1ccc(/C=C2/c3cc(O)cc(O)c3C(c3ccc(O)cc3)[C@H]2c2cc(O)cc(O)c2)cc1` (stereo not given in full): the Potency result was “inactive”.

Consider `O=Cc1ccc2n1C[C@@]1(C[C@H](O)[C@@H](CO)O1)OC2`, for which the Potency entry is “inactive”.

As for `C=C(NC(=O)c1csc(-c2nc3c(cc2O)-c2nc(cs2)C(=O)NC(C(C)O)C(=O)N/C(=C(\C)O)c2nc(cs2)C(=O)NC2c4nc(cs4)C(=O)NC(COC(=O)c4c5c6c(cccc6n4O)COC(=O)[C@@H](OC4C[C@](C)(O)[C@H](N(C)C)[C@H](C)O4)C2OC5)c2nc-3cs2)n1)C(N)=O` (stereo not given in full), the Potency is 334 nM (active).

As to `CN1C(=O)C2C(N=CN2C)N(C)C1=O` (stereo not given), the Potency entry was “inactive”.

`COc1cc(O)c2c3c(c(O)cc(C)c13)C(=O)OC2`: the Potency result was “inactive”.

Take `CCCCCCCCCCCCCCCC(=O)OC/C=C(\C)CCCC(C)CC(C)C(C)C` (stereo not given): the Potency was 1.9 nM (active).

Consider `C=C(C)[C@@H]1CC[C@]2(C)CC[C@]3(C)[C@H](CC[C@@H]4[C@@]5(C)CC[C@H](O)C(C)(C)[C@@H]5CC[C@]43C)[C@@H]12`, for which the Potency result is “inactive”.

On to `CCC[C@@H](C)/C=C(\C)[C@H](O)[C@H](C)/C=C/CC[C@@H](O)[C@H](C)[C@H](O)[C@H](C)[C@H](O)[C@H](C)[C@H]1O[C@H]([C@H](C)C(=O)O)CC[C@@H]1C`, for which the Potency is 5940 nM (active).

For `COc1ccc2oc3c(OC)c(OC)c(OC)c(OC)c3c(=O)c2c1`, the activity change, negative = inhibition was -46.5% [at 5.73 µM] (inactive).

With `CC(=O)O[C@H]1CC[C@@]2(C)C(CC[C@]3(C)C2CC=C2C4CC(C)(C)CC[C@]4(C)CC[C@]23C)C1(C)C` (stereo not given in full), the Potency result was “inactive”.

On to `O=c1cc(-c2ccc(O)cc2)oc2c([C@@H]3OC(CO)[C@H](O)[C@@H](O)[C@H]3O)c(O)cc(O)c12` (stereo not given in full), for which the Potency is 1.3 nM (active).

Consider `CN1CC[C@]2(c3cccc4c3N[C@@H]3N(C)CC[C@]43[C@@]34CCN(C)[C@@H]3Nc3ccccc34)c3ccccc3N[C@H]12`, for which the Potency was 1490 nM (active).

For `CC[C@H](C)[C@H](NC(=O)C(Cc1ccc(O)cc1)NC(=O)C(Cc1c[nH]c2ccccc12)NC(=O)[C@H](C)N)C(=O)N1C(C(=O)NC(Cc2ccc(O)cc2)C(=O)O)CC2(c3ccc(O)cc3)c3ccccc3NC12` (stereo not given in full) (H-A[ξW][ξY]I[X4][ξY]-OH), the Potency entry was “inactive”.

Turning to `CO[C@@H]1C[C@@H](C[C@H]2CC[C@H](C)[C@H]([C@@H](C)C(=O)O)O2)O[C@]2(O[C@](C)([C@H]3CC[C@@](C)([C@@H]4O[C@@H]([C@H]5O[C@](C)(O)[C@H](C)C[C@@H]5C)C[C@@H]4C)O3)C[C@H]2C)[C@@H]1C`, the Potency is 4.2 nM (active).

Consider `C=C(C)CC[C@H](Cc1c(O)cc(O)c2c1O[C@H](c1ccc(O)cc1O)CC2=O)C(=C)C`, for which the Potency was 5.9 nM (active).

Source of the values: PubChem BioAssay (NCATS).
